What follows are molecules tested against Epidermal growth factor receptor (Homo sapiens) (UniProt P00533) (assay: compounds binding epidermal growth factor receptor – biochemical, small-molecule microarray, 635 nm fluorescence, primary screen (AID 1104;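 further: score merges 667 nm emission intensity with spot signal to noise over triplicate slides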)). Details: EGFR binding, higher = more signal.
Epidermal growth factor receptor (Homo sapiens), sequence (P00533 whole entry, looked up): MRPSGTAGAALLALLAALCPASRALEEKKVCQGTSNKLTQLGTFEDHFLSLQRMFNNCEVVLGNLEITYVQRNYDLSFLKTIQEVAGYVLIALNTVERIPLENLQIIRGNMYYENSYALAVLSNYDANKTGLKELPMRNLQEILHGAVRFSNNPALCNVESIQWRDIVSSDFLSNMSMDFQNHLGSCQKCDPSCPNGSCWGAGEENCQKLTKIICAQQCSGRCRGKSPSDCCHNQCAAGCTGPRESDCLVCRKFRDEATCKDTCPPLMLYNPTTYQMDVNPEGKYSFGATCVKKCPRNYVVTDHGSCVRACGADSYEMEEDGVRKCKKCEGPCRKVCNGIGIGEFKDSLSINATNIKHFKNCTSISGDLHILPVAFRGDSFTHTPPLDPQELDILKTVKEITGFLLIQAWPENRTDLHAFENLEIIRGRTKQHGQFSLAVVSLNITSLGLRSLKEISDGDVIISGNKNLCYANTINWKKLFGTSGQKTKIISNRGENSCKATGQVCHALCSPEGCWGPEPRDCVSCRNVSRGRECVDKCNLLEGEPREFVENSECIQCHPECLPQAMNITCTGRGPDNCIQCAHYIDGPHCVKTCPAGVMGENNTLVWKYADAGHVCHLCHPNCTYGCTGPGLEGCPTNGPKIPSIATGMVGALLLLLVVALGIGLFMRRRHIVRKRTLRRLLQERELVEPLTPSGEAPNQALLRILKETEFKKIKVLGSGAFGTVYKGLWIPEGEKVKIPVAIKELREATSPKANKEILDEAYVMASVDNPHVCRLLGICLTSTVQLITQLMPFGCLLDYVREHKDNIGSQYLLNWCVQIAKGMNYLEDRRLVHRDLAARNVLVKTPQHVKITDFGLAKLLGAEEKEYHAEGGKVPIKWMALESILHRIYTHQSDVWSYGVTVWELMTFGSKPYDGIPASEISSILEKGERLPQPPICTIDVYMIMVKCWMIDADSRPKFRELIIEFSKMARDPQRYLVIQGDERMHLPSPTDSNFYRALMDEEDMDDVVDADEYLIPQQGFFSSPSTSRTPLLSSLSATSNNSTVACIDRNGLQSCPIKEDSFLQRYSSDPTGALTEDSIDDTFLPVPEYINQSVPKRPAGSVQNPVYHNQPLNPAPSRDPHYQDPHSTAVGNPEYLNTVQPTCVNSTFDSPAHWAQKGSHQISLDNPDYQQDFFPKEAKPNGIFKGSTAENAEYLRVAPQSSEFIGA

Question: `C=CCN1C(=O)[C@@]2(Cc3ccccc3)N=C(c3ccc(OCCCO)cc3)O[C@H]2c2ccccc21` was tested. Which composite z-score did it give?
Answer: Its composite z-score is 0.96.

Question: For `CC(=O)Nc1ccc([C@H]2[C@H](C)CC[C@H]3C(=O)N4[C@@H](CC[C@@H](C)[C@@H]4c4ccc(NC(C)=O)cc4)C(=O)N32)cc1`, which composite z-score is on record?
Answer: The composite z-score was 0.168.

Question: Which composite z-score does the source give for `COc1cc2c(cc1OC)CN(C(=O)[C@@H]1[C@H]3C(=O)O[C@H](c4ccccc4)[C@H](c4ccccc4)N3[C@H](c3ccccc3OCCO)[C@@]13C(=O)Nc1ccccc13)CC2` here?
Answer: The composite z-score was 0.0883.

Question: How did the composite z-score turn out when `CCOC(=O)C[C@H]1[C@H](OC(=O)Cc2ccc3c(c2)OCO3)[C@@H](NC(=O)c2ccc3ccccc3c2)c2cc(OCCCO)ccc2N1C(=O)Cc1ccc(OC)cc1` was run?
Answer: The composite z-score was 0.373.

Question: For `CO[C@@H]1COC(=O)[C@H](C)NC(=O)CC=C[C@@H](C)[C@H](OC)COC(=O)[C@H](C)NC(=O)CC=C[C@H]1C`, which composite z-score is on record?
Answer: The composite z-score was 0.55.

Question: How did the composite z-score turn out when `CO[C@H]1COC(=O)CC=C[C@H](C)COC(=O)[C@@H](OCc2ccccc2)C=C[C@@H]1C` was run?
Answer: Its composite z-score is 0.711.

Question: With `CCCC[C@@H]1C[C@H]1[C@@H](NC(=O)c1ccccc1)c1ccccc1C(F)(F)F` as the molecule, how does the composite z-score read?
Answer: The composite z-score was -0.279.

Question: `CO[C@@H]1COC(=O)[C@H](C)NC(=O)CC=C[C@@H](C)[C@H](NS(=O)(=O)c2ccc(C)cc2)COC(=O)CC=C[C@@H]1C` was tested. Which composite z-score did it give?
Answer: The composite z-score was 0.286.

Question: With `CC(=O)NCCCC[C@@H]1NC(=O)[C@H]2C[C@@H](C(=O)NCCCCCCN(C)C)[C@@H](c3cccc(OCCO)c3)N2C1=O` as the molecule, how does the composite z-score read?
Answer: Its composite z-score is 1.64.

Question: Which composite z-score does the source give for `NC(=O)NCC#Cc1ccc2c(c1)[C@]1(C(=O)N2)[C@H](c2ccccc2OCCO)N2[C@H](c3ccccc3)[C@H](c3ccccc3)OC(=O)[C@H]2[C@@H]1C(=O)N1CCN(c2ncccn2)CC1` here?
Answer: The composite z-score was 0.251.

Question: With `C[C@]1(C(=O)NCc2ccccc2)c2ccccc2C(=O)N(Cc2cc(C(F)(F)F)cc(C(F)(F)F)c2)[C@H]1c1ccc(CO)cc1` as the molecule, how does the composite z-score read?
Answer: Its composite z-score is 0.123.

Question: With `C=C(COC)/C(=C/C[C@@H](OC(C)=O)c1cccc(OCCO)c1)c1cc(C(=O)OC)ccc1OC` as the molecule, how does the composite z-score read?
Answer: The composite z-score was 0.214.

Question: How did the composite z-score turn out when `COC(=O)[C@H]1[C@@H]2COc3ccccc3[C@H]2N[C@H]1C(=O)OC` was run?
Answer: The composite z-score was 0.261.

Question: Which composite z-score does the source give for `CCc1cccc(NC(=O)O[C@H]2[C@H](OC(=O)Nc3ccccc3)[C@@H](OC(=O)Nc3ccccc3)[C@@H](OC)O[C@@H]2CO)c1` here?
Answer: The composite z-score was 0.0832.

Question: With `C=CCN1C(=O)[C@]2(O[C@H](CCn3cc(CCO)nn3)[C@@H]([Si](C)(C)c3ccc(OC)cc3)[C@@H]2C)c2cc(NC(=O)c3ccc(OC)cc3)ccc21` as the molecule, how does the composite z-score read?
Answer: Its composite z-score is 0.384.

Question: How did the composite z-score turn out when `C=C(COC)/C(=C/C[C@H](OC(C)=O)c1ccc(OCCO)cc1)c1cnc2ccccc2c1` was run?
Answer: The composite z-score was 0.716.

Question: For `[N-]=[N+]=NCc1ccccc1C[C@]1(C(=O)N2CCCCC2)N=C(c2ccc(OCCCO)cc2)O[C@H]1c1ccccc1CN=[N+]=[N-]`, which composite z-score is on record?
Answer: Its composite z-score is -0.107.

Question: For `CO[C@H]1O[C@H](CO)[C@@H](OC(=O)Nc2ccccc2)[C@H](OC(=O)Nc2ccc3c(c2)OCO3)[C@@H]1OC(=O)Nc1ccc2c(c1)OCO2`, which composite z-score is on record?
Answer: The composite z-score was -0.374.

Question: For `CCOC(=O)C1=C[C@@H](c2ccccc2)N(S(=O)(=O)c2ccc(C)cc2)[C@H]1c1ccc(F)cc1`, which composite z-score is on record?
Answer: Its composite z-score is 0.158.

Question: For `CCCC=C(CCC)[C@@H](NC(=O)c1ccc(C(F)(F)F)cc1)c1ccccc1`, which composite z-score is on record?
Answer: Its composite z-score is -0.405.

Question: `COC(=O)C[C@H]1O[C@]2(C(=O)N(Cc3ccccc3)c3ccc(I)cc32)[C@@H](C)[C@@H]1[Si](C)(C)c1ccc(OC)cc1` was tested. Which composite z-score did it give?
Answer: Its composite z-score is -0.398.

Question: For `CCC(=O)[C@]12O[C@@]3([C@@H]4C(=O)OCC[C@@H]41)N(CC)C(C)=C(C(=O)OC)[C@@H](c1ccccc1)N3C2=O`, which composite z-score is on record?
Answer: Its composite z-score is 0.0064.

Question: `COCCOC(=O)N1C(=O)[C@@]2(c3cc(C#CC4=CCCCC4)ccc31)[C@H](c1ccc(O)cc1)N1[C@H](c3ccccc3)[C@H](c3ccccc3)OC(=O)[C@H]1[C@@H]2C(=O)N1CCCCCCC1` was tested. Which composite z-score did it give?
Answer: The composite z-score was 0.405.

Question: For `O=C(CS)NCCCCCNC(=O)[C@H]1C[C@H]2C(=O)N3CCC[C@H]3C(=O)N2[C@H]1c1ccc(O)cc1`, which composite z-score is on record?
Answer: The composite z-score was 0.392.

Question: For `CSCC[C@@H]1NC(=O)CC=C[C@@H](C)COC(=O)[C@H](CCSC)NC(=O)CC=C[C@@H](C)COC1=O`, which composite z-score is on record?
Answer: The composite z-score was 0.434.

Question: For `COCCOC(=O)N1C(=O)[C@@]2(c3cc(C#CCNC(N)=O)ccc31)[C@H](C(=O)N1CCCCCCC1)[C@H]1C(=O)O[C@H](c3ccccc3)[C@H](c3ccccc3)N1[C@@H]2c1ccccc1OCCO`, which composite z-score is on record?
Answer: The composite z-score was 0.79.

Question: Which composite z-score does the source give for `O=C1O[C@H](c2ccccc2)[C@H](c2ccccc2)N2[C@H]1[C@@H](C(=O)Nc1nc3ccccc3s1)[C@]1(C(=O)Nc3ccc(C#CC4(O)CCCCCC4)cc31)[C@H]2c1ccc(O)cc1` here?
Answer: The composite z-score was 0.556.

Question: With `CC[C@H]1C2=C3C(CC[C@H]4C(OC)OC[C@](C)([C@@H]34)N(C(=O)OC(C)(C)C)C2)C(CO)C1CO` (stereo partly specified) as the molecule, how does the composite z-score read?
Answer: The composite z-score was 0.194.

Question: `CC(C)(C)OC(=O)CC[C@@]1(C(=O)NCc2ccccc2)N=C(c2ccc(OCCCO)cc2)O[C@@H]1c1ccccc1` was tested. Which composite z-score did it give?
Answer: Its composite z-score is -0.152.

Question: How did the composite z-score turn out when `CC(C)[Si](OCC[C@H]1O[C@]2(C(=O)N(Cc3ccccc3)c3ccccc32)[C@@H](C)[C@@H]1[Si](C)(C)O)(C(C)C)C(C)C` was run?
Answer: The composite z-score was -0.102.

Question: With `C[C@H]1COC(=O)[C@H](Cc2ccccc2)NC(=O)[C@@H](C)COC(=O)[C@H](Cc2ccccc2)NC1=O` as the molecule, how does the composite z-score read?
Answer: The composite z-score was 0.485.

Question: How did the composite z-score turn out when `COc1ccc([Si](C)(C)[C@H]2[C@H](CC(=O)N3Cc4ccccc4C[C@H]3CO)O[C@@]3(C(=O)N(Cc4cccc(N5CCOC5=O)c4)c4ccccc43)[C@@H]2C)cc1` was run?
Answer: The composite z-score was 1.13.

Question: With `CO[C@H]1COC(=O)[C@@H](OCc2ccccc2)C=C[C@H](C)[C@@H](OC)COC(=O)[C@H](OCc2ccccc2)C=C[C@@H]1C` as the molecule, how does the composite z-score read?
Answer: The composite z-score was -0.207.

Question: How did the composite z-score turn out when `C=C(COC)C(=O)CC[C@H](OC(=O)c1ccccc1-c1ccccc1C(=O)O)c1cccc(OCCO)c1` was run?
Answer: The composite z-score was 0.397.

Question: For `Cc1ccc(S[C@]2(C(=O)O)CC(=O)N(Cc3ccccc3)[C@@H]2c2ccc(CO)cc2)cc1`, which composite z-score is on record?
Answer: The composite z-score was -0.289.

Question: Which composite z-score does the source give for `O=C(O)[C@@H]1Cc2c([nH]c3ccccc23)[C@@H](c2ccccc2)N1` here?
Answer: Its composite z-score is 0.373.
